Compounds with a hit are over-represented: about 1.4% of the library has one in this group of screens.
SSB-PriA inh – inhibitors of Klebsiella pneumoniae PriA binding to SSB C-terminal tail, primary screen, biochemical, AlphaScreen | PriA–SSB C-terminal tail interaction (Klebsiella pneumoniae) | AlphaScreen SSBct-PriA binding, biotinylated peptide | inhibition, % at 33 µM | 430,000 tested, 0.6% active | AID 1272365, 2023; in the data active means inhibition mostly above about 37%, no sharp cut-off; inactive means mostly below about 20%;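 further: plate controls were negative control peptide for no effect and reference peptide for full effect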
Sa ugtP lethal – growth inhibition of ugtP-null S. aureus, primary screen, RN4220 ugtP deletion, OD600; 330,000 tested, 0.54% active; growth inhibition, % (concentration not given with the values); AID 1259309, 2017; 16 h; in the data active means growth inhibition above about 68%;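 further: plate controls were untreated wells for no effect and antibiotic for full effect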
Mtb hypoxia rep – PubChem AID 1159583; M. tuberculosis hypoxia-regulated fluorescent reporter, fluorescence; 300,000 tested, 0.1% active; fluorescence inhibition, % (concentration not given with the values); in the data active means fluorescence inhibition mostly above about 23%, no sharp cut-off; inactive means mostly below about 17%
RN4220 kill – growth inhibition of S. aureus RN4220, primary screen, OD600; inhibition, % (no concentration beside the values); 330,000 tested, 0.33% active; 16 h; in the data active means inhibition above about 85%;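 further: plate controls were untreated cells for no effect and reference antibiotic for full effect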
CCHFV vOTU inh – CCHFV vOTU protease inhibitors, primary screen, biochemical, Pep-AMC substrate, fluorescence; Crimean-Congo hemorrhagic fever virus L polyprotein viral ovarian tumor (vOTU) protease …; inhibition, % at 11.5 µM; 370,000 tested, 0.55% active; AID 651958, 2012; in the data active means inhibition above about 30%; further: 0% = vehicle wells with enzyme and 100% = no enzyme wells
* hit, by the source's call; x = no result given; + = active, no number; ! = not confirmed by another sample.

SMILES	SSB-PriA inh	Sa ugtP lethal	Mtb hypoxia rep	RN4220 kill	CCHFV vOTU inh
CCc1ccc(-c2csc(-c3c[nH]c4ccccc34)n2)cc1	-10	85*	-2	-2	11
Cc1ccc(OCC(=O)N/N=C\c2ccc(OC(=O)c3ccccc3)cc2)cc1	-2	x	x	x	x
COc1ccc(-c2cn3c(C(=O)Nc4ccc5c(c4)OCCO5)csc3n2)cc1	+	x	x	x	x
Cc1[nH]cnc1C(=O)NN=Cc1ccc([N+](=O)[O-])s1	-9	100*	-8	100*	x
CCOC(=O)N1CCCCC(c2ccc(Cl)cc2)C1 (centres undefined)	23	x	x	x	x
COc1ccc(CNC(=O)Nc2ccc3c(c2)N(CC(C)C)C(=O)C(C)(C)CO3)cc1OC	1	x	x	x	x
CCOc1ccc2nc(Nc3nc4ccc(S(C)(=O)=O)cc4s3)sc2c1	4	x	x	x	x
Cc1csc(NC(=O)c2nc3nccc(C)n3n2)n1	-13	5	4	1	15
COC(=O)c1c(-c2ccc(OC)cc2)sc2ccc(-c3ccc4c(c3)OCO4)cc12	-7	6	2	1	-3
O=[N+]([O-])c1cc(-n2cccc2)ccc1N1CCOCC1	47*	7	9	9	12
CNc1ccc(/C=C(\CCC(=O)O)c2nc3ccccc3s2)cc1[N+](=O)[O-]	0	4	4	30	16
CCCC1CCc2c(c3ccccc3[nH]c2=O)O1 (centres undefined)	-3	-3	16	10	16
O=C(NCC(=O)N1CCOC(c2ccccc2)C1)c1cc(Cl)ccc1Cl (centres undefined)	-8	x	x	x	x
CCCCCn1c(NS(=O)(=O)c2ccccc2)c(S(=O)(=O)c2ccc(C)cc2)c2nc3ccccc3nc21	76*	x	x	x	x
CCCC(=O)Nc1ccc2c(c1)C(=O)NCCO2	7	x	x	x	x
COc1ccc(N=Nc2cc(OC)c(N)cc2OC)cc1	62*	0	9	-1	29
Cc1ccc2nc(-c3ccc(NC(=S)NC4CC(C)(C)NC(C)(C)C4)cc3)sc2c1	19	95*	9	100*	-16
CN(C)S(=O)(=O)c1ccc(C(=O)NNc2nc3c(F)cccc3s2)cc1	24	x	x	x	x
O=C(Nc1nc(-c2csc(NC(=O)c3ccc(S(=O)(=O)N4CCOCC4)cc3)n2)cs1)c1ccc(S(=O)(=O)N2CCOCC2)cc1	-9	x	x	x	x
C=CCn1c2ccccc2c2nnc(SCCN3CCCCC3)nc21	6	11	9	-2	-4
CC(C)(C)c1c[se]c(=S)s1	3	x	x	x	x
Clc1ccc(-c2nnc3sc(-c4ccccn4)nn23)cc1	48	x	x	x	x
CC(=O)Nc1ccc(S(=O)(=O)NC2=C(N3CCN(Cc4ccccc4)CC3)C(=O)c3ccccc3C2=O)cc1	39	-4	2	13	28
N#CC(C#N)=C(Nc1ccc(F)cc1)SCc1cccc(Br)c1	-2	96*	13	100*	6
CSc1nc2ccc(S(=O)(=O)N(C)C)cc2s1	-2	1	4	1	-7
SMILES	SSB-PriA inh	Sa ugtP lethal	Mtb hypoxia rep	RN4220 kill	CCHFV vOTU inh
NC(=O)c1ccsc1NC(=O)c1ccc([N+](=O)[O-])o1	-3	100*	x	100*	8
O=C(Nc1cccc([N+](=O)[O-])c1)c1ccc2ccccc2c1O	-6	86*	12	86*	-2
COc1ccc(-c2nc3ccccc3nc2-c2ccc(OC)cc2)cc1	-41	25	13	4	-4
O=S(=O)(c1cccc(Br)c1)N1CCN(c2ncnc3scc(-c4ccccc4)c23)CC1	-2	99*	6	98*	5
COc1ccc(-c2sc3ccccc3c2-c2ccc(OCCN(C)C)cc2)cc1	25	100*	47*	101*	4
Cc1nnsc1C(=O)Nc1nc(-c2ccccn2)cs1	136*	x	x	x	x
CCn1c(SCC(=O)NC(=O)NCc2ccco2)nc2sc(C)c(C)c2c1=O	-2	-10	38*	-10	0
Cn1nnnc1Sc1ccc([N+](=O)[O-])cc1Cl	8	27	2	-2	10
COC(=O)c1cccc(NC(=S)Nc2ccc(Cl)c(Cl)c2)c1	-9	90*	-9	100*	8
CSc1cccc(C(=O)Nc2nc3c(Br)cccc3s2)c1	-5	x	x	x	x
Cc1ccc(-c2nnc(-c3ccccc3)c(-c3ccccc3)n2)cc1	1	92*	23	-8	-2
CC(Cc1ccccc1)/[N+]([O-])=C\c1ccc(C(F)(F)F)cc1 (centres undefined)	46*	x	x	x	7
Cc1ccc(S(=O)(=O)Nc2c(S(=O)(=O)c3ccc(C)cc3)c3nc4ccccc4nc3n2CCC(C)C)cc1	63*	x	x	x	x
CN(C(=O)Nc1ccccc1)C1CCS(=O)(=O)C1 (centres undefined)	-3	-2	x	-1	5
COc1ccc(Cl)cc1S(=O)(=O)N1CCN(c2ccc(-c3ccncc3)nn2)CC1	-2	x	x	x	x
CC1(C)S[C@@H]2[C@H](NC(=O)Cc3ccccc3)C(=O)N2[C@H]1C(=O)O	-3	100*	0	100*	4
COc1ccc(S(=O)(=O)NCc2ccco2)cc1C(=O)O	38*!	x	x	x	x
CC(C)c1ccc(NC(=O)C(=O)NCCN2CCN(c3ccccc3F)CC2)cc1	-14	x	x	x	x

From PubChem
